# Screening results from PubChem.
# ATXN2 expr inh – reduces ATXN2 reporter expression in HEK-293 cells | HEK-293 ATXN2-luciferase reporter, luminescence, 24 h | Potency, µM (top dose mostly 57 µM), inactives show at the highest dose activity change, negative = inhibition, actives largely listed as inhibitors | 0.72% of 360,000 active; further: on the % scale 0 is the no-effect control and ±100 the full control effect; nearly all actives have a fitted effect of over 55% in size
#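 qHTS (up to 57 uM final) was run with 24 h compound exposure of reporter cells at 37 °C. Each well was multiplexed: SteadyGlo luminescence measured ATXN2-luciferase expression after a fluorogenic Gly-Phe-AFC viability readout (25 uM final).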
# S2 tox – reduces viability in counter-screen for ATXN expression inhibitors. S2 cells (HEK-293 line with an ATXN2-luciferase reporter) viability, CellTiter-Fluor protease fluorescence, 24 h. Potency, µM (highest dose often 56.7 µM), usual class: cytotoxic. 0.49% of 400,000 active. AID 651635; further: nearly all actives have a fitted effect of over 40% in size
# HT1080 IDH1KD tx – HT-1080 IDH1 knockdown cell toxicity (counter line); HT-1080 IDH1 knockdown viability, ATP luminescence, 48 h; Potency, µM (doses to about 46.1 µM), without a hit: at the top dose activity, negative = toxicity, most hits filed as cytotoxic; 2% of 360,000 active;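 further: 0% = DMSO wells and -100% = cell-free medium wells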
#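 After a 2 h attachment period, IDH1KD HT-1080 cells took pin-transferred compound for 48 h at 37 °C; ATP-based luminescence after 10 min room-temperature reagent incubation reported viability.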
# TGFb SMAD3 inh – inhibitors of TGF-b signaling; HepG2 CAGA-GFP TGF-b/SMAD3 reporter, GFP fluorescence, 18 h; TGF-beta stimulated, 500 pg/mL final; 1.2% of 410,000 active; Potency, µM (series often up to 46.1 µM), for the others: top-dose activity, negative = inhibition, actives largely listed as inhibitors; further: on the % scale 0 is the no-effect control and ±100 the full control effect; nearly all actives have a fitted effect of over 65% in size
#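 HEPG2 CAGA-GFP reporter cells (1000/well, DMEM with 1% FBS) received compounds, then recombinant TGF-beta at 500 pg/mL final for 18 hours at 37 degrees C. Per-cell GFP summed per well was normalised to unstimulated and stimulated DMSO controls before curve fitting.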
# HepG2 tox – HepG2 cytotoxicity, counter-screen for TGF-b inhibitors. HepG2 CAGA-GFP viability, ATP luminescence, 18 h. Potency, µM (top dose mostly 46.1 µM), for the others: top-dose activity change, negative = cytotoxicity, usual class: cytotoxic. 0.76% of 410,000 active. AID 588856
#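 HepG2 CAGA-GFP cells (1000/well, DMEM with 1% FBS) received compound, then TGF-beta at 500 pg/mL final, and were incubated 18 hours at 37 degrees C. Viability was read by CellTiter-Glo luminescence. Media-only wells were set as complete cell-killing and DMSO as no toxicity.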
# HT1080-NT tox – kills 2HG-producing HT-1080-NT fibrosarcoma cells. 1.6% of 360,000 active. AID 686970. HT-1080-NT fibrosarcoma viability, CellTiter-Glo ATP luminescence, 48 h. Potency, µM (highest dose often 46.1 µM), for inactives: at the highest dose activity, negative = less viability, hits mostly cytotoxic;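 further: NT is the 2HG producing partner of a matched IDH1 knockdown line; 0% = DMSO-treated cells and -100% = media-only wells without cells; nearly all actives have a fitted effect of over 55% in size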
#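 Viability of the 2HG-overproducing fibrosarcoma line after 48 hours of compound exposure at 37 degrees C was determined by luminescence with CellTiter-Glo, and concentration-effect curves were then fitted and categorized.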
# Active calls of the source: *; i = inactive; ? = inconclusive; . = not tested or not shown; ! = not active in a repeat; [ ] = another dose, or the depositor's remark. A selection: hits, their analogues and other compounds. The true share with any hit is near 3.8%. The call rests on the fitted dose curve; in most records, active means well fitted curve in the direction sought with a large enough effect; inconclusive means small, poorly fitted or top-dose-only effect, or another doubt; inactive means no such curve, though single readings can be large; an effect the other way counts as inactive or inconclusive. Potency means the concentration at half of the fitted maximal effect.
SMILES,ATXN2 expr inh,S2 tox,HT1080 IDH1KD tx,TGFb SMAD3 inh,HepG2 tox,HT1080-NT tox
COc1cc(Cl)c(C)cc1NC(c1ccccc1)c1nnc(-c2ccccc2Cl)o1 (stereo unspecified),.,.,.,18µM*,-35%,.
O=C(/C=C/c1ccco1)Nc1ccc(Oc2ccc(Cl)cc2)cc1,-27%,?,4.1µM*,-17%,-22%,5.8µM*
Cc1ccccc1OCC(=O)N/N=C/c1ccc([N+](=O)[O-])o1,.,?,?,18µM*,-91%,-26%
CCN(C(=O)c1cc2c(=O)oc3ccc(C)cc3c2s1)c1ccccc1F,9%,i,.,-6%,-19%,.
CC(C)OP(=O)(CP(=O)(OC(C)C)OC(C)C)OC(C)C,3%,i,.,.,.,.
Cc1cc(C)c2nc(NC(=O)c3ccc(OCC4CCCO4)cc3)sc2c1 (stereo unspecified),.,?,?,-20%,-24%,0%
NS(=O)(=O)c1ccc(CCNCc2ccccc2OCc2ccc(Cl)cc2)cc1,?,i,15µM*,?,-91%,23µM*
CCCN(CCC)CC(O)Cn1cc(/C=C/C(=O)c2ccccc2)c2ccccc21 (stereo unspecified),-8%,?,15µM*,?,13µM*,?
NS(=O)(=O)c1ccc(CCNCc2cc(Cl)ccc2OCc2ccccc2)cc1,-35%,i,?,11µM*,-69%,?
Cc1cnc(-n2ncc(C(=O)NCCN3CCOCC3)c2C(C)C)nc1-c1ccc(F)cc1,.,i,.,.,.,.
COc1cccc(C2=C(C(C)=O)Sc3nnc(C4CCCCC4)n3N2C(C)=O)c1,.,.,.,?,-53%,.
COc1ccc(NC(=O)Cn2nnc(C(=O)NCc3ccc4c(c3)OCO4)c2N)cc1,-14%[11.3 µM],i,-29%,3%,-10%,-21%
CCc1ccc(NC(=O)C2CCCN(S(=O)(=O)c3cccc4cccnc34)C2)cc1 (stereo unspecified),.,.,.,10µM*,-8%,.
COc1cccc(-c2cc(C(=O)Nc3ccc4c(c3)OCO4)no2)c1,-19%,?,-12%,5%,-4%,-9%
CCN(CC)S(=O)(=O)c1ccc2c(c1)N(CC(=O)NCCCN1CCN(c3cc(C)ccc3C)CC1)C(=O)CO2,32µM*,16µM*,.,?,16µM*,.
Cc1cnc(C(=O)NCc2c(C)ncc3c2CCN(C(=O)/C=C/c2cccs2)C3)cn1,.,i,.,.,.,.
Cc1ccc(-n2c(=O)c3c(c4cc(C)ccc4n3C)n(CC(=O)NCc3ccccc3)c2=O)cc1,5%,i,.,-12%,-23%,.
Cc1cccc(Cn2nnc3c(=O)[nH]c(C4CCCN(C(=O)c5ccc(C(C)(C)C)cc5)C4)nc32)c1 (stereo unspecified),?,?,.,?,-111%,.
CC1(C)CC2CC(C)(CN2S(=O)(=O)c2cccc(C(=O)O)c2)C1 (stereo unspecified),9%,i,2%,-15%,1%,0%
CN(CCOc1ccc(Br)cc1)CC(O)COc1ccc(C#N)cc1 (stereo unspecified),?,i,?,?,-40%,21µM*
CCCOC(=O)c1ccc(Oc2cn[nH]c2-c2ccc(O)cc2O)cc1,.,i,-4%,?,-48%,18µM*
COc1ccccc1N1CCN(C(=O)c2[nH]c(C(F)(F)F)nc2-c2ccccc2)CC1,-1%,?,0.82µM*,?,4%,1.3µM*
CCCCNc1c(-c2ccc(OC)c(SC(C)CC)c2)nc2ccc(C)cn12 (stereo unspecified),13µM*!,11µM*,?,13µM*,14µM*,21µM*
CCOc1cccc2sc(NC(=O)CS(=O)(=O)c3ccc(C)cc3)nc12,.,.,.,-2%,-1%,.
COc1ccc(OC)c(C(=O)N2CCOc3ccc(C(C)(O)CN(C)C)cc3C2)c1 (stereo unspecified),.,i,.,.,.,.
SMILES,ATXN2 expr inh,S2 tox,HT1080 IDH1KD tx,TGFb SMAD3 inh,HepG2 tox,HT1080-NT tox
O=C(Nc1nc2cc3c(cc2s1)OCCO3)c1ccco1,8.9µM*,?,?,8%,-64%,?
COc1cccc(CNC(=O)Cn2nc(N3CCN(c4ccccc4OC)CC3)ccc2=O)c1,1%,i,.,-8%,-24%,.
CC(C)(C)c1cnc(CSc2cnc(NC(=O)C3CCNCC3)s2)o1,0.31µM*,.,.,.,.,.
O=C(C=C=Nc1ccccc1)C(=O)N=C=Cc1ccccc1,?,28µM*,3.7µM*,?,-55%,6.5µM*
Cc1ccc2nc(N(CCCN(C)C)C(=O)c3ccc(S(=O)(=O)N4CCc5ccccc5C4)cc3)sc2c1,?,?,13µM*,?,-105%,?
Cc1ccc2c(c1)c1c(n2CC(O)CN2CCCCC2C)CCCC1 (stereo unspecified),-10%,i,?,0%,-20%,18µM*
Cc1cc(SCC(=O)Nc2nsc(-c3ccc(C(C)(C)C)cc3)n2)nc2ccccc12,.,.,.,?,-33%,.
Cc1ccc(S(=O)(=O)Nc2nc3ccccc3nc2NCc2ccco2)cc1,142%,i,10µM*,-7%,-33%,?
COc1ccccc1C=CC(=O)C=Cc1ccccc1OC,17µM*,.,13µM*,10µM*,-94%,?
CCOc1ccc(NC(=O)CCc2nc3cccnc3n2-c2ccccc2)cc1,-17%,i,.,-15%,-9%,.
CN(C)c1nc(Cc2ccc(NC(=O)c3ccc4ccccc4c3)cc2)nc(Cl)c1CC(=O)O,-1%,.,.,.,.,.
C=COC(=O)NC1CCc2cc(OC)c(OC)c(OC)c2-c2ccc(SC)c(=O)cc21 (stereo unspecified),-3%,?,?,?,-33%,0.18µM*
Cc1c(C(=O)OC/C(O)=C(\C#N)c2nc3ccccc3[nH]2)oc2ccccc12,?,?,?,13µM*,-56%,?
O=C(NC(=S)Nc1ccccc1Br)c1ccc2c(c1)OCO2,25%,i,2%,0%,-38%,7%
Oc1c(Cl)cc(Cl)c2c1NCCC2,?,?,-22%,14µM*,-46%,-2%
OC(c1ccccc1)(c1ccccc1)C1CCN(CCCOc2ccc(F)cc2)CC1,?,?,23µM*,.,.,21µM*
CC[n+]1c(/C=C/N(C)c2ccccc2)n(-c2ccccc2)c2ccc(-c3nc4ccccc4s3)cc21,4.7µM*,13µM*,5.8µM*,5.6µM*,-99%,?
CCOc1ccccc1-c1cc(C(=O)N/N=C/c2ccc3c(c2)OCO3)c2ccccc2n1,45%,i,-21%,-3%,4%,-7%
COc1ccc(-n2c(SCC(=O)Nc3cccc(C)c3C)nc3c([nH]c4ccccc43)c2=O)cc1,.,.,.,-15%,-18%,.
CO[C@H]1C[C@H](O[C@H]2[C@H](C)O[C@@H](O[C@@H]3/C(C)=C/C[C@@H]4C[C@@H](C[C@]5(C=C[C@H](C)[C@@H](C6CCCCC6)O5)O4)OC(=O)[C@@H]4C=C(C)[C@@H](O)[C@H]5OC/C(=C\C=C\[C@@H]3C)[C@]54O)C[C@@H]2OC)O[C@@H](C)[C@@H]1O,.,3.2µM*,.,.,.,.
